# Results: PubChem BioAssay
# Target: Albumin (Bos taurus) (UniProt P02769)
# Assay: compounds binding labelled BSA control protein – biochemical, small-molecule microarray, Alexa647 label, 635/667 nm fluorescence, artefact control for SMM control protein annotation, profiling panel (AID 1118);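 also: score merges 667 nm emission intensity and signal-to-noise per printed compound spot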
# Details: BSA-A647 binding, fluorescence 635 nm, higher = more signal
# Chain of Albumin (Bos taurus) (P02769 whole entry, looked up): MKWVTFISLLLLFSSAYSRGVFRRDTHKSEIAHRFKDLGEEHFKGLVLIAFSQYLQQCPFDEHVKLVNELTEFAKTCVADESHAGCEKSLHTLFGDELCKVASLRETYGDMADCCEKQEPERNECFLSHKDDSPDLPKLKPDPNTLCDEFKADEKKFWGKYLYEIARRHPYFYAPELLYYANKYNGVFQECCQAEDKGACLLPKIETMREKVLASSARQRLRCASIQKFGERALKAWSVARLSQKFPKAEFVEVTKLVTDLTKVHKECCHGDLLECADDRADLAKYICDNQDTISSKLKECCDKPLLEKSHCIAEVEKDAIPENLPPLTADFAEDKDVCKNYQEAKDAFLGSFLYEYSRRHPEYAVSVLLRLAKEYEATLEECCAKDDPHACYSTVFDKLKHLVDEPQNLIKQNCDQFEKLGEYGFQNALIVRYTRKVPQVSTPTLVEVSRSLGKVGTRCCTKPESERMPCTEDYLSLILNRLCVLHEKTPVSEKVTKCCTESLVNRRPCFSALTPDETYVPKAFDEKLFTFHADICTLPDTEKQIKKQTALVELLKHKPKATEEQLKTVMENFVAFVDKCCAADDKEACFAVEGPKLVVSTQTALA
row,Compound,composite z-score
1,CC1CC/C=C\[C@H]2OC34C=CCN(C(C)(C)C)C(=O)[C@H]3N(CCCCCCO)C(=O)[C@@H]4C2C(=O)O1 (stereo not given in full),-0.805
2,C[C@@]1([C@@H](NC(=O)c2ccccc2)c2ccc(-c3ccccc3)cc2)C[C@H]1C1CCCCC1,0.373
3,COCCCNC(=O)[C@@]1(Cc2ccccc2N=[N+]=[N-])N=C(c2ccc(OCCCO)cc2)O[C@H]1c1ccccc1N=[N+]=[N-],0.964
4,CCN(CC)c1ccc(N2CC=CC34O[C@@H]5/C=C\CCCOC(=O)C5[C@H]3C(=O)N(CCO)[C@@H]4C2=O)cc1 (stereo not given in full),-0.633
5,CC(C)(C)OC(=O)CC[C@]12N=C(c3ccc(OCCCO)cc3)O[C@H]1c1ccccc1N(CCS(=O)(=O)c1ccccc1)C2=O,0.0963
6,CN1C(=O)C2C=CC(C(O)c3cccs3)N(Nc3ccccc3)C2C1=O (stereo not given),0.95
7,O=C1O[C@H](c2ccccc2)[C@H](c2ccccc2)N2[C@H]1[C@@H](C(=O)O)[C@]1(C(=O)Nc3ccc(C#CC4=CCCCC4)cc31)[C@H]2c1ccccc1OCCO,0.871
8,COc1cc(OC)c(C(O)C2C=CC3C(=O)NC(=O)C3N2Nc2ccc(Cl)cc2Cl)cc1Br (stereo not given),1
9,C=CC[C@]1(C(=O)NCCCOC)N=C(c2ccc(OCCCO)cc2)O[C@H]1c1ccccc1N=[N+]=[N-],0.958
10,Cc1ccc(S[C@]2(C(=O)NCCN3CCOCC3)CC(=O)N(Cc3ccccc3Cl)[C@@H]2c2ccc(CO)cc2)cc1,0.429
11,Cc1ccc(S[C@]2(C(=O)NCC(C)C)CC(=O)N(Cc3cc(C(F)(F)F)cc(C(F)(F)F)c3)[C@@H]2c2ccc(CO)cc2I)cc1,0.0274
12,CC(C)[C@@H](CO)NC(=O)[C@H]1[C@@H](c2ccccc2)N(c2ccccc2)O[C@@H]1C,0.595
13,C=CCOC(=O)[C@@H]1[C@H]2C(=O)O[C@H](c3ccccc3)[C@H](c3ccccc3)N2[C@H](c2ccc(OCCOC(=O)[C@@H]3C[C@@H]4C(=O)N[C@@H](CCCCN(C)C)C(=O)N4[C@@H]3c3ccc(O)cc3)cc2)[C@@]12C(=O)Nc1ccc(I)cc12,0.848
14,COCCOC(=O)N1C(=O)[C@@]2(c3cc(C#CC4=CCCCC4)ccc31)[C@H](C(=O)Nc1nc3ccccc3s1)[C@H]1C(=O)O[C@H](c3ccccc3)[C@H](c3ccccc3)N1[C@@H]2c1ccccc1OCCO,0.657
15,CC(C)N1C(=O)[C@@]2(Cc3ccccc31)c1ccccc1C(=O)N(C1CCCCC1)[C@H]2c1ccc(CO)cc1,-0.352
16,O=C1O[C@H](c2ccccc2)[C@H](c2ccccc2)N2[C@H]1[C@@H](C(=O)O)[C@]1(C(=O)Nc3ccc(C#CCCO)cc31)[C@H]2c1ccc(O)cc1,0.279
17,C=CC[C@@]1(C(=O)NCc2ccccc2)N=C(c2ccc(OCCCO)cc2)O[C@@H]1c1ccccc1N=[N+]=[N-],0.98
18,COc1ccc(CCN2C(=O)[C@@]3(c4ccc([N+](=O)[O-])cc4)CC(=O)N(C4CCCCC4)[C@@H]3c3ccc(CO)cc32)cc1,-1.26

row,Compound,composite z-score
1,C=CCOC(=O)[C@@H]1[C@H]2C(=O)O[C@H](c3ccccc3)[C@H](c3ccccc3)N2[C@H](c2ccc(OCCOC(=O)[C@@H]3C[C@@H]4C(=O)N[C@@H](CCCC[N+](C)(C)C)C(=O)N4[C@@H]3c3cccc(OCCO)c3)cc2)[C@@]12C(=O)Nc1ccc(I)cc12,0.769
2,O=C1[C@H]2C=C(Br)[C@H](C[C@@H]2OCCCCO)[C@@]12CO2,0.0664
3,O=C(NCc1ccccc1)[C@@]1(Cc2ccccc2)N=C(c2ccc(OCCCO)cc2)O[C@H]1c1ccccc1,0.974
4,CCc1oc(CC[C@@H](CO)NC(=O)NCCn2cc(C3(O)CCCCC3)nn2)c(C(=O)OC)c1C(=O)OC,-0.272
5,C=C(/C(=C/C[C@@H](OC(C)=O)c1ccc(OCCO)cc1)c1cnc2ccccc2c1)C(C)C,0.444
6,COC(=O)[C@@]1(Cc2ccc(F)cc2)[C@H]2c3cc(C(=O)N(C)C)n(Cc4ccc(S(C)(=O)=O)cc4)c3C[C@H]2CN1C(=O)c1ccccc1,0.653
7,O=C(NCc1ccc(F)cc1)[C@H]1C[C@H]2C(=O)N[C@@H](Cc3ccccc3)C(=O)N2[C@H]1c1ccc(O)cc1,-1.22
8,C=CC[C@@]1(C(=O)N(C)C)N=C(c2ccc(OCCCO)cc2)O[C@@H]1c1ccccc1N=[N+]=[N-],0.757
9,C=C(COC)/C(=C/C[C@@H](OC(C)=O)c1ccc(OCCO)cc1)c1cc(C(=O)OC)ccc1OC,0.616
10,Cc1ccc(C(C)CC(O)C2C=CC3C(=O)N(C)C(=O)C3N2NC(=O)OC(C)(C)C)o1 (stereo not given),1.01
11,CC(C)C[C@@H]1NC(=O)[C@H]2C[C@@H](C(=O)NCCCCCCN(C)C)[C@@H](c3ccc(O)cc3)N2C1=O,-0.581
12,CN(C)CCCCCCNC(=O)[C@@H]1C[C@@H]2C(=O)N[C@@H](CCCCN)C(=O)N2[C@@H]1c1cccc(OCCO)c1,1.05
13,[N-]=[N+]=NCc1ccccc1[C@H]1OC(c2ccc(OCCCO)cc2)=N[C@@]1(Cc1ccccc1)C(=O)NCc1ccccc1,0.882
14,CCOC(=O)C[C@H]1[C@H](OC(=O)c2cc3ccccc3oc2=O)[C@@H](NC(=O)C2CCCCC2)c2cc(OCCCO)ccc2N1C(=O)c1ccccc1,0.266
15,[N-]=[N+]=NCc1ccccc1C[C@]1(C(=O)NCC(O)CO)N=C(c2ccc(OCCCO)cc2)O[C@H]1c1ccccc1 (stereo not given in full),0.922
16,CO[C@H]1O[C@H](CO)[C@@H](OC(=O)Nc2ccc(Br)cc2)[C@H](OC(=O)c2cc3ccccc3[nH]2)[C@H]1OC(=O)c1cc2ccccc2[nH]1,0.93
17,CC(CO)N1C(=O)[C@@H]2C3C(=O)OCCC/C=C\[C@H]3OC23C=CCN(c2ccc4ccccc4c2)C(=O)[C@@H]13 (stereo not given in full),0.611
